# “And” between values parts separate entries of the source, which are not always exact repeats. Identical values can stand only once. The source made the active and inactive calls. Unless noted, the rule behind the calls is not given here.
# Columns and labels:
# [1] = liver-stage malaria parasite growth inhibition, primary screen, cell-based, HepG2, luciferase luminescence, HepG2 viability (AID 624349; in the data active = parasite load remaining mostly below about 12%, no sharp cut-off; inactive = mostly above about 10%;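 note: 100% = mean of DMSO negative control wells on the same plate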); conditions: P. berghei liver stage in HepG2, luciferase luminescence, concentration not given here; parasite load remaining: stronger effect = lower value; viability: measured here: HepG2 viability without parasites
# [2] = kinase inhibitors against Plasmodium liver-stage infection, cell-based, known kinase inhibitor set, luminescence, hepatoma host viability (AID 624392); conditions: Plasmodium liver stage in hepatoma cells, luciferase luminescence, concentration not given here; liver cell % of control: measured here: host liver cell viability; parasite % of control: stronger effect = lower value;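 note: infected cells incubated roughly two days before readout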
# [3] = Cy5 fluorescence interference with SSB-bound oligo, artefact control for HCV NS3 helicase inhibitor project, biochemical, NIH Clinical Collection, E. coli SSB (AID 743268)
# [4] = system: Hepatitis C virus NS3 helicase; experiment: HCV NS3 helicase inhibitors, primary screen, biochemical, fluorescence polarization, NIH Clinical Collection (AID 743270); conditions: NS3 helicase binding to Cy5-dT15 DNA, stronger effect = higher value, concentration not given here
# [5] = target: Single-stranded DNA-binding protein (Escherichia coli (strain K12)) (UniProt P0AGE0); experiment: E. coli SSB displacement from DNA, counter-screen for HCV NS3 helicase inhibitor project, biochemical, fluorescence polarization, NIH Clinical Collection (AID 743271; in the data active = inhibition above about 28%); conditions: stronger effect = higher value, concentration not given here
# [6] = fluorescence interference in NS3h assay format, artefact control for HCV NS3 helicase inhibitor project, biochemical, NIH Clinical Collection (AID 743272); conditions: fluorescence interference counterscreen, stronger effect = lower value;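 note: HCV NS3 helicase with a Cy5 labelled single stranded DNA probe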
smiles,measurement,setting,value
N=c1ccn2c(n1)O[C@@H]1C2O[C@H](CO)[C@H]1O (stereo partly specified),parasite load remaining,[1],234% (inactive)
same,viability,[1],85%
O=C(c1cc2cc(O)ccc2[nH]1)c1cc2cc(O)ccc2[nH]1,parasite load remaining,[1],37.2% (inactive)
same,viability,[1],97.4%
CCOC(=O)c1c(C)[nH]c(/C=C2\C(=O)Nc3ccccc32)c1C,parasite load remaining,[1],39.2% (inactive)
same,viability,[1],69.8%
O=C1C(Cl)=C(N2C(=O)CCC2=O)C(=O)c2ccccc21,parasite load remaining,[1],34.2% (inactive)
same,viability,[1],76.3%
N#C/C(=C(/N)Sc1ccccc1N)c1cccc(C(O)c2ccncc2)c1 (stereo unspecified),parasite load remaining,[1],49.2% (inactive)
same,viability,[1],70%
NC(=O)Nc1sc(-c2ccccc2)cc1C(N)=O,parasite load remaining,[1],55.2% (inactive)
same,viability,[1],90.8%
same,liver cell % of control,[2],111%
same,parasite % of control,[2],316% (inactive)
O=C1Cc2c([nH]c3ccc([N+](=O)[O-])cc23)-c2ccccc2N1,parasite load remaining,[1],65.2% (inactive)
same,viability,[1],128%
same,liver cell % of control,[2],82.9%
same,parasite % of control,[2],65.2% (inactive)
C=CC(=O)Nc1cccc(CN2C(=O)N(c3cc(OC)cc(OC)c3)Cc3cnc(NCCCCN(CC)CC)nc32)c1,liver cell % of control,[2],102%
same,parasite % of control,[2],70.3% (active)
N#Cc1cnc2cnc(NCc3cccnc3)cc2c1Nc1ccc(F)c(Cl)c1,parasite load remaining,[1],47.9% (inactive)
same,viability,[1],84.2%
O=c1c(O)c(-c2ccc(O)c(O)c2)oc2cc(O)c(O)c(O)c12,parasite load remaining,[1],32.1% (inactive)
same,viability,[1],88.8%
CC(C)(C)c1ccc(S(=O)(=O)Nc2ccc(-n3ccnc3)cc2)cc1,parasite load remaining,[1],37.4% (inactive)
same,viability,[1],67.1%
COC(=O)c1ccc2c(c1)[nH]c(=O)c1c(Nc3ccc(OC(F)(F)F)cc3)ncnc12,liver cell % of control,[2],107%
same,parasite % of control,[2],97.4% (inactive)
O=C1c2ccccc2-c2nc3nnnn3nc21,parasite load remaining,[1],-1.07% (inactive)
same,viability,[1],0.01%
O=C(Nc1ccc(-c2csc(Nc3ccc(Cl)cc3)n2)cc1)c1cc([N+](=O)[O-])cc(C(F)(F)F)c1,liver cell % of control,[2],106%
same,parasite % of control,[2],97.2% (inactive)
O=C1Nc2ccc(Br)cc2/C1=C/c1cc2c([nH]1)CCCC2,parasite load remaining,[1],44.1% (inactive)
same,viability,[1],66.2%
CCCCCCOC(=O)[C@]1(O)C[C@@H]2O[C@@]1(C)n1c3ccccc3c3c4c(c5c6ccccc6n2c5c31)C(=O)NC4,parasite load remaining,[1],55.7% (inactive)
same,viability,[1],93.7%
CC(C)C(CO)Nc1nc(NCc2ccc(S(N)(=O)=O)cc2)c2ncn(C(C)C)c2n1 (stereo unspecified),liver cell % of control,[2],95.4%
same,parasite % of control,[2],647% (inactive)
CN(C)c1ccc(/C=C2/C(=O)Nc3ccccc32)cc1,parasite load remaining,[1],34.8% (inactive)
same,viability,[1],126%
O=C(Nc1cccc(-c2csc(Nc3cccc(C(F)(F)F)c3)n2)c1)c1cc([N+](=O)[O-])cc(C(F)(F)F)c1,liver cell % of control,[2],98.5%
same,parasite % of control,[2],79.7% (inactive)
Nc1ccc(-c2cnc(N)c(C(=O)c3cccnc3)n2)cn1,liver cell % of control,[2],97.9%
same,parasite % of control,[2],132% (inactive)
Cn1c(C2=C(c3c4n(c5ccccc35)CCC(CN)C4)C(=O)NC2=O)cc2ccccc21 (stereo unspecified),liver cell % of control,[2],41.8% and 77.6% and 88.8%
same,parasite % of control,[2],3.36% (inactive) and 70.7% (inactive) and 90.3% (inactive)
Nc1nc(O)c(C2=C3C(=Nc4ccccc43)C(=O)NCC2)[nH]1,parasite load remaining,[1],45.8% (inactive)
same,viability,[1],99.9%
Nc1ncnc2c1cnn2-c1ccccc1,parasite load remaining,[1],72% (inactive)
same,viability,[1],108%
Nc1cc(Nc2ccc(S(N)(=O)=O)cc2)ncn1,parasite load remaining,[1],48.4% (inactive)
same,viability,[1],133%
same,liver cell % of control,[2],97.7%
same,parasite % of control,[2],145% (inactive)
CCOc1nc(NC(=O)Cc2cc(OC)ccc2OC)cc(N)c1C#N,parasite load remaining,[1],37.8% (inactive)
same,viability,[1],72.7%
Cc1nc2cc3nc(-c4cccs4)cnc3cc2n1C,parasite load remaining,[1],6.62% (active)
same,viability,[1],168%
O=C1NCCc2[nH]c(-c3ccnc(-c4cnc5ccccc5c4)c3)cc21,parasite load remaining,[1],35.3% (inactive)
same,viability,[1],77.1%
CCN1CCN(Cc2ccc(NC(=O)c3cc(NC(=O)c4ccc5n[nH]nc5c4)cc(OC)c3)cc2C(F)(F)F)CC1,liver cell % of control,[2],101%
same,parasite % of control,[2],138% (inactive)
CCCCc1c(-c2ccc(OC)cc2)[nH]c2nccnc12,parasite load remaining,[1],34.8% (inactive)
same,viability,[1],106%
CCN1CCN(Cc2ccc(NC(=O)c3cc(NC(=O)c4cncc(-c5cccs5)c4)cc(OC)c3)cc2C(F)(F)F)CC1,liver cell % of control,[2],101%
same,parasite % of control,[2],88.5% (inactive)
Nc1cnc(CNc2ccccc2Cl)cn1,liver cell % of control,[2],100%
same,parasite % of control,[2],136% (inactive)
CC(C)n1cnc2c(NCc3ccccc3)nc(NCCCO)nc21,parasite load remaining,[1],34.6% (inactive)
same,viability,[1],118%
CC(C)C(CO)Nc1nc(Nc2ccc(Cl)c(C(=O)O)c2)c2ncn(C(C)C)c2n1 (stereo unspecified),liver cell % of control,[2],94.7%
same,parasite % of control,[2],116% (inactive)
C=CC(=O)Nc1ccc(Nc2nc(NC3CCC(N(C)C)CC3)nc3c2ncn3C(C)C)cc1 (stereo unspecified),liver cell % of control,[2],57.1%
same,parasite % of control,[2],6.69% (inactive)
O=C(Nc1ccc(-c2csc(Nc3cccc(C(F)(F)F)c3)n2)cc1)c1cc([N+](=O)[O-])cc(C(F)(F)F)c1,liver cell % of control,[2],101%
same,parasite % of control,[2],70% (inactive)
CC[C@H]1OC(=O)[C@H](C)C(=O)[C@H](C)[C@@H](O[C@@H]2O[C@H](C)C[C@H](N(C)C)[C@H]2O)[C@](C)(OC)C[C@@H](C)C(=O)[C@H](C)[C@@H]2N(CCCCn3cnc(-c4cccnc4)c3)C(=O)O[C@@]21C,parasite load remaining,[1],32.3% (inactive)
same,viability,[1],63.9%
same,fluorescence ratio,[3],0.97 (inactive)
same,inhibition,[4],-9.83% (inactive)
same,inhibition,[5],1.18% (inactive)
same,fluorescence ratio,[6],0.92 (inactive)
c1ccc2c(-c3ccncc3)c[nH]c2c1,parasite load remaining,[1],30.9% (inactive)
same,viability,[1],66.5%
CCN1CCN(Cc2ccc(NC(=O)c3cc(NC(=O)c4ccno4)cc(OC)c3)cc2C(F)(F)F)CC1,liver cell % of control,[2],99.7%
same,parasite % of control,[2],75.7% (inactive)
COc1cc(NC(=O)c2ccnc(N)c2)cc(C(=O)Nc2cccc(C(F)(F)F)c2)c1,liver cell % of control,[2],96.6%
same,parasite % of control,[2],89.2% (inactive)
CCCC(=O)Oc1ccc2[nH]c(C(=O)c3cc4ccccc4[nH]3)cc2c1,parasite load remaining,[1],38.9% (inactive)
same,viability,[1],104%
C=CC(=O)Nc1cccc(N2C(=O)N(c3cc(OC)cc(OC)c3)Cc3cnc(NCCCCN(CC)CC)nc32)c1,liver cell % of control,[2],102%
same,parasite % of control,[2],107% (inactive)
COc1cc(NC(=O)c2cnc(N)o2)cc(C(=O)Nc2cccc(C(F)(F)F)c2)c1,liver cell % of control,[2],87.7%
same,parasite % of control,[2],106% (inactive)
Nc1ccccc1CNc1nc(NCCO)nc2c1ncn2CCN1CCOCC1,liver cell % of control,[2],100%
same,parasite % of control,[2],125% (inactive)
COc1cc(NC(=O)c2ccno2)cc(C(=O)Nc2cccc(C(F)(F)F)c2)c1,liver cell % of control,[2],96.7%
same,parasite % of control,[2],70% (inactive)
CC(C)n1cnc2c(NCc3ccccc3)nc(NCc3ccccc3)nc21,liver cell % of control,[2],91.8%
same,parasite % of control,[2],83.2% (inactive)
O=C(Nc1ccc(-c2csc(Nc3ccccc3)n2)cc1)c1cc([N+](=O)[O-])cc(C(F)(F)F)c1,liver cell % of control,[2],102%
same,parasite % of control,[2],102% (inactive)
O=C(Nc1cccc(-c2csc(Nc3ccccc3)n2)c1)c1ccccc1,liver cell % of control,[2],102%
same,parasite % of control,[2],31.8% (inactive)
O=c1[nH]c2ccccc2c2ncnc(Nc3ccc(OC(F)(F)F)cc3)c12,liver cell % of control,[2],101%
same,parasite % of control,[2],119% (inactive)
CC(C)n1cnc2c(Nc3ccc(F)c(Cl)c3)nc(NCCO)nc21,liver cell % of control,[2],96.9%
same,parasite % of control,[2],107% (inactive)
CCN1CCN(Cc2ccc(NC(=O)c3ccc(C)c(C=Cc4cnc(Nc5cc(N6CCNCC6)nc(C)n5)cn4)c3)cc2C(F)(F)F)CC1,liver cell % of control,[2],96.8%
same,parasite % of control,[2],369% (inactive)
CC(C)n1cnc2c(Nc3cccc(Cl)c3)nc(N(CCO)CCCO)nc21,liver cell % of control,[2],81.2%
same,parasite % of control,[2],381% (inactive)
O=C(Nc1cccc(-c2csc(Nc3ccc(Cl)cc3)n2)c1)c1ccccc1,liver cell % of control,[2],90.9%
same,parasite % of control,[2],112% (inactive)
COc1cc(NC(=O)c2csc(N)n2)cc(C(=O)Nc2cccc(C(F)(F)F)c2)c1,liver cell % of control,[2],88.9%
same,parasite % of control,[2],39.6% (inactive)
Cc1ccc(C(=O)Nc2cccc(C(F)(F)F)c2)cc1Nc1ncnc2nc[nH]c12,liver cell % of control,[2],108%
same,parasite % of control,[2],64.6% (inactive)
COc1cc(N2CCC(O)CC2)ccc1Nc1nnc(Cl)c(Nc2ccccc2S(C)(=O)=O)n1,liver cell % of control,[2],86.2%
same,parasite % of control,[2],80.5% (inactive)
Cc1ccc(C(=O)Nc2cccc(C(F)(F)F)c2)cc1Nc1ccccn1,liver cell % of control,[2],95%
same,parasite % of control,[2],54.6% (inactive)
Cc1ccc(C(=O)Nc2cccc(C(F)(F)F)c2)cc1NC(=O)c1nccnc1N,liver cell % of control,[2],95%
same,parasite % of control,[2],83.1% (inactive)
CCN1CCN(Cc2ccc(NC(=O)c3ccc(C)c(NC(=O)c4nccnc4N)c3)cc2C(F)(F)F)CC1,liver cell % of control,[2],93.8%
same,parasite % of control,[2],155% (inactive)

# — PubChem BioAssay
